Measured values reported in PubChem BioAssay (NCI).
Values joined by “and” are separate entries in the source; they are usually repeats but may differ in a detail not shown here. Identical values can stand only once. This is part of a sample that, as a whole, favours compounds with a hit. Of some 83,000 tested, about 20% had one in any assay.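 Assay: single dose, 48 h. Readout: percent growth (0 = no net growth; negative = cell death). Active: <10.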 Active and inactive are the calls of the source.

Test system: MDA-MB-468 breast
Experiment: NCI-60 one-dose screen, 48 h (100 = growth as untreated, 0 = no growth, -100 = all killed)
Conditions: 10 µM unless noted

## C1CCCCNCCC1
  growth: 98.6% (inactive)

## CC(=O)Nc1ccc(S(=O)(=O)NC2CCCCC2)cc1
  growth: 93.9% (inactive)

## O=C(CSc1cc[n+](CCCCO)c2ccccc12)n1ccc2ccccc21
  growth: 108% (inactive)

## O[C@H](c1cc(C(F)(F)F)nc2c(C(F)(F)F)cccc12)[C@@H]1CCCCN1
  growth: 27.3% (inactive) and -6.87% (active)

## BrC1CC(Br)c2c1c1c(c3c2C(Br)CC3Br)C(Br)CC1Br (stereo not given)
  growth: 79% (inactive)
